Assay outcomes from PubChem BioAssay.
TRPML1 inh = qHTS for Inhibitors of the Human Mucolipin Transient Receptor Potential 1 (TRPML1); activity change, negative = inhibition, % (concentration not given with the values); TRPML1-inducible cells, Ca2+ dye fluorescence, FDSS; active compounds read low; inhibition of EC80 agonist-evoked calcium signal; AID 624415, 2012; hit rate 0.02% among 390,000; in the data active = activity change below about -50%; inconclusive = between about -30% and that limit;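 note: stimulus is agonist 54-4 at its EC80 concentration; % is set by controls: 0 for no effect and ±100 for the full control effect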
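Calcium fluorescence in TRPML1-DL cells induced overnight with Tet: a 110 s read after compound pin addition, then a 110 s antagonist read after challenge with 54-4 at 4 uM final (EC80).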
TRHR agonist = qHTS for Small Molecule Agonists and Allosteric Enhancers of Human TRH Receptor: Primary Screen for Agonists; Thyrotropin-releasing hormone receptor (Homo sapiens), P34981; activation, % at 2 µM; TRHR cells, calcium flux fluo-8, FDSS agonist mode; AID 493084, 2011; hit rate 0.18% among 360,000; in the data active = activation above about 30%; note: 0% is about no effect
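TRHR-expressing cells, plated overnight in medium with 10% serum, were loaded with fluo-8 calcium dye at room temperature. After a 10 s baseline, library compound was pin-added and calcium release was recorded kinetically (ex 480/em 530) as agonist response.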
TRHR PAM = qHTS for Small Molecule Agonists and Allosteric Enhancers of Human TRH Receptor: Primary Screen for Enhancers. Thyrotropin-releasing hormone receptor (Homo sapiens), P34981. TRHR cells, fluo-8 calcium fluorescence, EC20 TRH enhancement. enhancement, % at 2 µM. hit rate 0.66% among 360,000; in the data active = enhancement above about 30%; note: 0% is about no effect
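TRHR-expressing cells loaded with fluo-8 calcium dye were read kinetically (ex 480/em 530) during compound addition, then stimulated with an EC20 of TRH (10 nM final). Enhancement of the Gq-mediated intracellular calcium response was scored.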
TRPV1 agonist = HTS Assay for Compounds that Act as Agonists of the Vanilloid Receptor 1 | AID 540275, 2011 | activation, % at 8.33 µM | TRPV1-expressing cells, Fluo-8 calcium influx, agonist mode | Transient receptor potential cation channel subfamily V member 1 (Homo sapiens), Q8NER1 | hit rate 0.19% among 320,000; in the data active = activation above about 80%; inconclusive = between about 30% and that limit; note: 0% is about no effect
Target sequence (Q8NER1 whole entry, looked up): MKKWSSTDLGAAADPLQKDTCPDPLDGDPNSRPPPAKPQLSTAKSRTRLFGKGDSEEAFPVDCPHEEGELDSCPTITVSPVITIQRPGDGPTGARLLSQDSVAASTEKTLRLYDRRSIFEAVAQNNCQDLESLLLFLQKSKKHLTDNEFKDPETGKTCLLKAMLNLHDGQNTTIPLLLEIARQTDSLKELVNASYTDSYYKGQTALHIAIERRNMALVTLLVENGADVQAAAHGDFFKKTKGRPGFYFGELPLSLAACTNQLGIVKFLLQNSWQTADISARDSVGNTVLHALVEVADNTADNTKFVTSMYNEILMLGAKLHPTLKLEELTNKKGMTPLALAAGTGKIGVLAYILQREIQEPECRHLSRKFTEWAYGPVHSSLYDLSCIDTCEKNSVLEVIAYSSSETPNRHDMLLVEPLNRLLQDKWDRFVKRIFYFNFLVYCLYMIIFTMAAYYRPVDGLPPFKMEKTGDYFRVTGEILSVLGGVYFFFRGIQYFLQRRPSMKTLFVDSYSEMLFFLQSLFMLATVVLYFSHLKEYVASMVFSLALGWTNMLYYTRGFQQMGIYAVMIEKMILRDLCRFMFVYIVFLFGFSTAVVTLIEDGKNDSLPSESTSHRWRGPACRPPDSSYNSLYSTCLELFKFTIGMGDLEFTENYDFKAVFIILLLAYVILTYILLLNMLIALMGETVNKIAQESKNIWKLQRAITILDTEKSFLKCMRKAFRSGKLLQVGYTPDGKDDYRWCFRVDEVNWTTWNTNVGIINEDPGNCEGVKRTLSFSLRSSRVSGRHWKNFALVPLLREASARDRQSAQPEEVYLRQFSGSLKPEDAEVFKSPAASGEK
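TRPV1-expressing cells were cultured overnight at 35.5C and loaded with Fluo-8 calcium dye for 40 to 90 min at room temperature. After a 10 s baseline, compound was added and calcium influx was read kinetically for 3 min (ex 480/em 520 nm).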
TRPV1 PAM = HTS Assay for Compounds that Act as Potentiators of the Vanilloid Receptor 1; TRPV1-expressing cells, Fluo-8 calcium influx, capsaicin EC20 potentiation; potentiation, % at 8.33 µM; hit rate 0.02% among 320,000; in the data active = potentiation above about 80%; inconclusive = between about 30% and that limit; note: 0% is about no effect
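TRPV1-expressing cells were cultured overnight at 35.5C and loaded with Fluo-8 calcium dye for 40 to 90 min at room temperature. After a 10 s baseline, compound was added and calcium influx was read kinetically for 3 min (ex 480/em 520 nm).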
TRPML1 ag = qHTS for Agonists of the Human Mucolipin Transient Receptor Potential 1 (TRPML1) | TRPML1-expressing cells, Ca2+ dye fluorescence, FDSS | AID 624414, 2012 | activation, % (test concentration not listed) | Mucolipin-1 (Homo sapiens), Q9GZU1 | hit rate 0.12% among 410,000; in the data active = activation above about 50%; inconclusive = mostly about 30% to 49%; note: 0% is about no effect
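Tet-induced TRPML1-DL cells, 1,500 per well, cultured overnight, were loaded with a no-wash Ca2+ dye for 45–90 min. Calcium fluorescence was recorded on the FDSS for 110 s after compound addition, before the EC80 agonist (4 uM 54-4) was added.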
Active calls of the source: *; ? = inconclusive; . = no result shown. Rows were chosen to be rich in hits. Some 0.99% of all compounds tested hit in one or more screens of this group.

SMILES	TRPML1 inh	TRHR agonist	TRHR PAM	TRPV1 agonist	TRPV1 PAM	TRPML1 ag
Cc1ccc(-n2ncc(C(=O)N3CCN(C4CCCCC4)CC3)c2C2CCN(C(=O)OC(C)(C)C)CC2)cc1C	-15	0	-4	.	.	69*
Cc1ccc(C2/C(=C(\O)c3c(C)nc4ccccn34)C(=O)C(=O)N2CCN(C)C)o1 (configuration not stated)	-56*	1	2	2	-5	0
COc1ccc(-c2[nH]ncc2C(=O)NCc2cccc(F)c2)cc1	-12	-1	37*	.	.	1
N#Cc1nc(Nc2ccc(Br)cc2)nc(NC2CCCC2)n1	.	-2	2	.	.	.
Cc1nc2sc(C)c(C)n2c(=O)c1S(=O)(=O)N1CCN(c2ccccc2F)CC1	4	0	35*	.	.	0
COc1cc(OC)c2c(C)c(CC(=O)N3CCCCC3)c(=O)oc2c1	-6	0	35*	.	.	0
CCOC(=O)c1scc(-c2ccccc2)c1S(=O)(=O)Nc1ccc(N(C)C)cc1	50	-1	53*	.	.	3
O=C1C2CCCN2C(=O)N1CCCN1CCN(c2cccc(Cl)c2)CC1 (configuration not stated)	-10	0	-5	1	-3	0
O=C(O)c1ccc(Cl)c(NCc2ccncc2)c1	12	1	11	-5	-7	-1
NC(=O)C1CCN(C(=O)c2ccc3nc(-c4ccccc4)c(-c4ccccc4)nc3c2)CC1	31	0	10	81*	-2	2
O=C1CC(c2ccccc2)CC(O)=C1C=NCCc1ccccc1 (configuration not stated)	7	0	18	9	84*	-1
COc1ccc(CNC(=O)CSc2nc3ccc(N)cc3s2)cc1	-1	42*	12	-3	-4	0
CC1=Nc2ccccc2/C1=C(/C)c1c(C)[nH]c2ccccc12	.	.	.	.	.	0
C=CCn1c(COc2ccccc2F)nnc1SCCN1C(=O)c2ccccc2C1=O	-14	0	38*	-2	17	0
Cc1cc(C)c2c(=O)c3c(oc2c1)C(=O)N(CCO)C3c1cccc(O)c1 (configuration not stated)	-56*	0	1	-1	-11	0
CCCCn1c(=O)[nH]c2nc3cc(N)ccc3nc2c1=O	-21	108*	9	?	-32	74*
O=C(CN1CCOCC1)n1c2ccccc2c2ccccc21	-7	1	17	8	6	-1
COCCNC(=O)Cc1ccc(F)cc1	-5	0	18	-1	8	0
CCN(CC)CCNC(=O)CCc1c(C)nc2c(c(C)nn2-c2ccc(C)cc2)c1C	.	-1	30*	-7	9	.
CCn1cc2nc(SCC(=O)Nc3cccc(Cl)c3C)n(Cc3ccc(Cl)cc3)c(=O)c2n1	-19	1	-6	.	.	0
COc1ccc(NC(=O)c2ccc(Br)c(S(=O)(=O)N3CCOCC3)c2)cc1	-6	0	-1	98*	-27	-1
COc1ccc(C2=C(C)C(=O)N(Cc3ccc(C(=O)Nc4cc(C)ccc4C)cc3)S2(=O)=O)cc1	-5	1	-2	.	.	1
C=CCN=C1S/C(=C\c2ccc(Cl)cc2)C(=O)N1CC=C	2	0	2	1	1	0
COc1ccc(OC)c(C(=O)Cn2nnc3ccccc3c2=O)c1	4	0	39*	-1	6	0
CCCOc1ccc(OCCOCCNCc2ccccc2)cc1	4	1	-3	1	10	0
SMILES	TRPML1 inh	TRHR agonist	TRHR PAM	TRPV1 agonist	TRPV1 PAM	TRPML1 ag
Cc1ccc2c(c1)Cc1c(nc(-c3ccc(F)cc3)nc1SCC(=O)N1CCCCC1)O2	18	1	33*	.	.	0
Cc1ccc(-n2ncc(C(=O)Nc3ccc4c(c3)OCCO4)c2C2CCN(C(=O)OC(C)(C)C)CC2)cc1	?	2	31*	.	.	2
Cc1ccc(S(=O)(=O)NCCNC(=O)c2ccccc2)cc1	-7	0	-1	-1	-2	-1
COc1ccc(Nc2c(-c3ccc(C)cc3)nc3cnccn23)cc1	17	0	0	4	-3	3
Cc1cc2c(NC(=O)CCCC(=O)O)cccc2nn1	6	0	-1	-2	-20	0
CC(=NNC(=O)c1ccncc1)c1ccc2ccccc2c1O	-21	.	.	.	.	79*
CCNC(=S)N1CCC(C(=O)c2ccc(Cl)cc2)CC1	12	0	-2	81*	1	1
Cc1cc2c(s1)c1cnn(Cc3cccc([N+](=O)[O-])c3)c(=O)c1n2C	.	0	6	.	.	.
COc1ccc(C)cc1N(C)C(=O)c1c2c(nc3ccccc13)C(=O)N(C1CCCCC1)C2	-10	-1	-7	.	.	0
Cc1ccc(C(=O)Nc2ccc3c(c2)N(C)C(=O)c2ccccc2S3)cc1F	-1	1	3	.	.	2
CN1CCN(C(=O)CCS(=O)(=O)c2cc3c(cc2Cl)NC(=O)CO3)CC1	-23	0	39*	1	14	1
CC(=O)NCCNC(=O)CCCc1nnc2n(CC(C)C)c(=O)c3sccc3n12	-13	-1	1	.	.	1
CC(C(=O)Nc1ccccc1F)N1CCN(C)CC1 (configuration not stated)	.	-1	30*	-1	-4	.
COc1cc(N)c(N)cc1OC	.	.	.	.	.	0
CCCCNC(=O)N1CCC(CCC(=O)N(C)Cc2ccccc2)CC1	-5	0	-6	0	-21	1
CCNc1nc(C#N)nc(N2CCCCC2)n1	.	.	.	.	.	-1
CCCCN(C)CCCNC(=O)Cn1nc(CC)n2c(cc3sc(C)cc32)c1=O	-1	0	2	.	.	1
CCOC(=O)Cn1nnnc1CN1CCN(c2ccc(OC)cc2)CC1	-2	1	34*	-1	6	0
CCOC(=O)c1ccc(NC(=O)Cn2nnc(-c3ccc(C(F)(F)F)cc3)n2)cc1	-11	0	44*	.	.	0
